# Sampled rows, rich in hits. Any-hit rate of the full collection: about 3.1%.
# Wnt bcat act: Wnt/beta-catenin pathway activators, primary screen, cell-based, plate reader, single point. Wnt/beta-catenin reporter cell assay, activator. activation, % at 9.35 µM. 1.2% of 300,000 active; in the data active means activation above about 30%, passing the limit was not always enough; inconclusive means no clear call, values can overlap the other calls
# Rtt109 HAT inh: inhibitors of C. albicans Rtt109/Vps75 HAT, primary screen, biochemical, ThioGlo CoA-SH fluorescence, plate reader; 0.16% of 330,000 active; Histone acetyltransferase RTT109 (Candida albicans (strain SC5314 / ATCC MYA-2876)), …; purified Rtt109/Vps75, 4 h; inhibition, % at 34.9 µM; AID 540336, 2011;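 active means inhibition of at least 50% in every replicate; inconclusive means best replicate reaches 50% inhibition but some replicates fall short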
# Target sequence (Q5AAJ8 whole entry, looked up): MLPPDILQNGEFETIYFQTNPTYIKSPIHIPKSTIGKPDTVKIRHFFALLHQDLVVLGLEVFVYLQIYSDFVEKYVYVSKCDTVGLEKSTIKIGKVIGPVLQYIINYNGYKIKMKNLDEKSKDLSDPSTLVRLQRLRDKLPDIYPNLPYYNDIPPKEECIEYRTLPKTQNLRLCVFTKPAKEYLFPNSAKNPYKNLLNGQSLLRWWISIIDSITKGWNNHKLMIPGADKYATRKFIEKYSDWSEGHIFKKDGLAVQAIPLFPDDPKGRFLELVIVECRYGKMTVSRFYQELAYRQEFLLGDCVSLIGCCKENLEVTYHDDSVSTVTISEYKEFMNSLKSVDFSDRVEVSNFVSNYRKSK
# esBAF inh: Bmi1 luciferase reporter increase in mESCs, primary screen, esBAF inhibitor project, mouse ES cells, Bmi1 luciferase knock-in, single point; reporter increase, % at 12.5 µM; 2% of 350,000 active; 24 h; 100% = twice the neutral-well signal; in the data active means activation above about 40%; inconclusive means no clear call, values can overlap the other calls;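 further: a rise in the Bmi1 reporter signal indicates esBAF inhibition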
# MITF TRPM1 HTS: activators of MITF-driven TRPM1 promoter reporter, primary screen, cell-based, SK-MEL-5, luciferase, single point | SK-MEL-5 TRPM1-promoter luciferase, 24 h; % of positive control, neutral wells = 0 | activation, % at 12.5 µM | 0.75% of 300,000 active | AID 588334, 2011;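 active means mean activation of at least 80% with every replicate also reaching 80%; inconclusive means mean reaches 80% but some replicate falls short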
# C2C12 statin: suppressors of statin myotoxicity in C2C12 myotubes, primary screen, cell-based, single point, plate reader; C2C12 myotubes + simvastatin, ATP luminescence, 48 h; scaled: DMSO 0, geranylgeraniol control 100; rescue of ATP level, % at 7.49 µM; 0.78% of 330,000 active;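 active means mean ATP rescue above about 67%, or every replicate alone reaching that limit, limit read from the data, passing the limit was not always enough; inconclusive means no clear call, values can overlap the other calls; inactive means mean under the limit and some replicate under it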;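 further: myotubes were challenged with 10 µM simvastatin during compound exposure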
# A number is an active result; - = inactive; ? = inconclusive; . = no result given.
SMILES,Wnt bcat act,Rtt109 HAT inh,esBAF inh,MITF TRPM1 HTS,C2C12 statin
C[C@H](CO)N1C[C@H](C)[C@@H](CN(C)C(=O)Nc2ccc(F)cc2)Oc2ccc(NC(=O)c3ccncc3)cc2C1=O,.,.,-,.,-
COc1ccc(CN(C)C[C@H]2Oc3ccc(NC(=O)C4CCCCC4)cc3CC(=O)N([C@H](C)CO)C[C@@H]2C)cc1,.,.,-,.,-
COc1cccc(COC(=O)c2ccc3c(c2)NC(=O)C(C)S3)c1OC (stereo not given),-,-,-,-,-
Cn1c(SCC(=O)c2ccc(-c3ccccc3)cc2)nnc1-c1ccco1,.,.,-,.,-
COc1cccc(/C=C/C(=O)OCC(=O)NCCC2=CCCCC2)c1OC,-,-,-,-,-
COc1ccccc1C(CNc1ncccc1[N+](=O)[O-])N(C)C (stereo not given),-,-,-,-,-
NS(=O)(=O)c1ccc(CCNc2ccn3nc(-c4ccccc4)cc3n2)cc1,-,.,-,.,-
C#CCNC(=O)c1cc(-c2ccccc2)sc1N,-,.,.,.,.
Cc1noc(C)c1NC(=O)Nc1ccc2c(c1)C(=O)N([C@@H](C)CO)C[C@@H](C)[C@@H](CN(C)C(=O)Cc1ccccc1)OCCCC[C@@H](C)O2,.,.,-,.,-
COC(=O)c1nn(C23CC4CC(CC(C4)C2)C3)c2c1C(=O)N(c1ccc(Br)cc1)C2=O,.,-,-,-,68
C[C@H](CO)N1C[C@H](C)[C@@H](CN(C)S(=O)(=O)c2ccc(F)cc2)Oc2ccc(NC(=O)Nc3ccccc3)cc2CC1=O,.,.,-,.,-
N/C(=N\c1nc2ccccc2o1)NC(=O)c1ccccc1Br,-,-,80,85,-
CN1CCN(C(=O)C2CCCN(S(=O)(=O)c3ccc(F)cc3)C2)CC1 (stereo not given),-,-,.,-,.
COc1cc2sc3cc(NCC[C@@H]4CCCN4C)ccc3c(=O)c2cc1OC,-,-,53,97,-
CO[C@@H]1CN(C)C(=O)c2cc(NC(C)=O)ccc2OC[C@@H](C)N(Cc2cccc(F)c2)C[C@@H]1C,.,.,-,.,-
CC(C)c1nc(-c2ccc([N+](=O)[O-])cc2)cs1,.,-,55.3,-,-
Cc1nn(C)cc1NC(=O)c1cc2nc(-c3ccco3)cc(C(F)(F)F)n2n1,-,-,-,-,-
CC(SC(C)C(=O)NN=Cc1ccc(F)cc1)C(=O)NN=Cc1ccc(F)cc1 (stereo not given),-,-,.,-,122.3
C[C@@H]1CN([C@@H](C)CO)C(=O)c2cc(C3=CCCC3)cnc2O[C@H]1CN(C)Cc1cccc(F)c1,.,.,-,.,-
O=C(CCC1CCCC1)Nc1ccc(Br)cn1,.,-,55,?,-
CCCC(=O)Nc1ccc2c(c1)C(=O)N(C)C[C@@H](OC)[C@H](C)CN(C(=O)C1CCCC1)[C@@H](C)CO2,.,.,-,.,-
COc1ccc(NC(C)=O)cc1S(=O)(=O)Nc1ccccc1C(=O)NCCc1ccccc1,-,-,54.9,99.4,-
O=C1C/C(=C/NCc2ccccc2)C(=O)N1,.,-,-,-,95.2
CCc1cccc(NC(=O)CSc2nc(C)cs2)c1,-,.,82,.,-
CC(NC(=O)c1ccc(N(C)C)cc1)C(c1cccs1)N1CCN(C)CC1 (stereo not given),.,-,42.6,-,-
SMILES,Wnt bcat act,Rtt109 HAT inh,esBAF inh,MITF TRPM1 HTS,C2C12 statin
CC(C)OC(=O)CSc1nc2cc3c(cc2cc1C#N)OCO3,.,-,59.3,.,-
COc1cc(C(=O)N=c2sc3ccccc3n2C)cc(OC)c1OC,-,-,.,-,.
COCC(=O)Nc1ccc2c(c1)OC[C@H](C)N(CCC(F)(F)F)C[C@@H](C)[C@H](OC)CN(C)C2=O,.,.,-,.,-
CS(=O)(=O)Nc1ccc2c(c1)[C@@H]1C[C@@H](CC(=O)NCC3CC3)O[C@H](CO)[C@@H]1O2,.,.,-,.,-
COc1ccc(CNc2ccc(C)c(C)c2)cc1,-,-,.,-,.
COc1ccc2oc(=N)c(C(=O)Nc3ccccc3Cl)cc2c1,-,-,56.4,.,-
CCCOc1ccc(NC(=O)c2cc3cc(C)ccc3[nH]2)cc1,-,-,-,-,-
CC1(C)CC(=O)C(N=Nc2ccc(Br)cc2)=C(O)C1,70,.,.,.,.
CN1CCN(C(=O)C[C@@H]2CC[C@@H]3[C@@H](COc4ccc(NC(=O)C5CCCCC5)cc4C(=O)N3C)O2)CC1,.,.,-,.,-
CCOc1cc(NC(=O)C2CC2)c(OCC)cc1NC(=O)c1ccccn1,-,-,-,.,121
CCC(=O)Nc1ccc2c(c1)C(=O)N(C)[C@@H]1CC[C@@H](CC(=O)N3CCc4ccccc4C3)O[C@@H]1CO2,.,.,-,.,-
N#Cc1nc(-c2ccco2)oc1N1CCCC1,-,-,-,-,112
O=C(c1cc(COc2ccc(F)cc2F)on1)N1CC2C[C@@H]3CC1C[C@H](C2)C3,-,-,55.2,?,-
CC(C)(C)c1ccc(C(=O)N/N=C/c2cccc(Cl)c2)cc1,?,-,53.9,.,-
CCc1n[nH]c2c1/C(=N/O)CCC2,.,-,-,-,87
CCCCCCOc1ccc(C(CC(N)=O)C(=O)O)cc1 (stereo not given),-,-,-,-,107.2
Cc1ccc(O)c(-c2cc(-c3ccc(F)cc3)no2)c1,43.7,-,-,-,-
COc1ccc2oc(C(=O)NC3CCCCC3)c(C)c2c1,-,-,?,112,-
C[C@@H]1CN([C@H](C)CO)C(=O)c2cc(NS(=O)(=O)c3cccs3)ccc2O[C@H]1CN(C)S(C)(=O)=O,.,.,-,.,-
CC(C)(C)C(=O)Nc1cc2nn(-c3ccccc3)nc2cc1Cl,.,-,-,-,-
CCCc1cc(C(=O)Nc2nnc(C)s2)cs1,-,-,50.3,85.0,-
COc1ccc(S(=O)(=O)Nc2ccc3c(c2)C(=O)N([C@H](C)CO)C[C@@H](C)[C@H](CN(C)Cc2ccccc2)OCCCC[C@H](C)O3)cc1,.,.,-,.,.
c1ccc2c(c1)Nc1cc3ccccc3cc1S2,37.6,-,.,.,.
C[C@@H]1CCCCO[C@@H](CN(C)Cc2ccc(C(F)(F)F)cc2)[C@H](C)CN([C@@H](C)CO)C(=O)c2cc(NC(=O)C3CCCCC3)ccc2O1,.,.,-,.,.
O=C(NCC(c1ccco1)N1CCCC1)c1cc(=O)[nH]c2ccccc12 (stereo not given),58,-,-,-,-
O=C(Cn1cnc2c(nnn2Cc2ccc(Cl)cc2)c1=O)NC1CCCC1,.,-,-,-,-
N#Cc1cc2cc3c(cc2nc1SCC(=O)N1CCOCC1)OCO3,?,-,51.7,.,-
